The target of test [1] is Calcium and integrin-binding protein 1 (Homo sapiens) (UniProt Q99828). As to the kind of experiment: Primary qHTS for Identification of Calcium Integrin Binding Protein 1 (CIB1) Competitor (AID 1508620). Also: potency is read from the fitted curve at half-maximal effect. Put shortly:
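Fluorescence polarization competition: GST-tagged CIB1 (1 uM final) preincubated with compound 15 min at room temperature, then FITC-labelled alphaIIb peptide (100 nM final) added. After 15 min at room temperature, polarization read at Ex 480/Em 540.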

Test [2] in a line: Primary qHTS for small molecule stabilizers of the endoplasmic reticulum resident proteome: Secreted ER Calcium Modulated Protein (SERCaMP) assay (AID 1508630). Also: % is scaled to controls: 0 for no effect and ±100 for the full control effect. Put shortly:
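The SH-SY5Y reporter protocol was run at 3 concentrations up to 38.3 uM (primary) or 11 concentrations (follow-up): 16 h compound, 100 nM thapsigargin for 4 h, then extracellular luciferase luminescence.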

Test [3] is described as follows: Counterscreen qHTS for small molecule stabilizers of the endoplasmic reticulum resident proteome: GLuc-NoTag assay (AID 1508627).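 Also: SH-SY5Y cells given compound then 100 nM thapsigargin to empty ER calcium; series mostly up to about 76 µM; 0% = thapsigargin alone and -100% = DMSO vehicle control.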 An outline of the steps:
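Counterscreen line: SH-SY5Y-GLuc-NoTag. Seed, 5 h; compound, 19 h; thapsigargin 100 nM, 4 h; 37C/5% CO2. Readout: secreted GLuc luminescence, coelenterazine 0.07x final, no lysis.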

Test [4] in a line: Confirmatory qHTS for small molecule stabilizers of the endoplasmic reticulum resident proteome: Secreted ER Calcium Modulated Protein (SERCaMP) assay (AID 1508628). Also: series mostly up to about 76 µM; % is scaled to controls: 0 for no effect and ±100 for the full control effect; nearly all actives have a fitted effect of over 40% in size. Put shortly: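 GLuc-SERCaMP-expressing SH-SY5Y cells, pretreated 16 h with compound, are challenged with thapsigargin to empty ER calcium stores; after 4 h, coelenterazine is added directly to the medium and luminescence is imaged.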

Test [5] in a line: Cell Viability qHTS for small molecule stabilizers of the endoplasmic reticulum resident proteome (AID 1508629).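 Also: human SH-SY5Y neuroblastoma cells carrying the GLuc-SERCaMP reporter; compound exposure about 46 h in total before the viability read; % is scaled to controls: 0 for no effect and ±100 for the full control effect.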 The conditions noted are these: cell viability counter-screen, 100 nM thapsigargin for final 4 h.

Records with an inconclusive call do not appear. Values without a mark were called inactive. The source made the active and inactive calls. Calls follow the shape of the dose curve; as a rule, active = well fitted curve in the direction sought with a large enough effect; inconclusive = small, poorly fitted or top-dose-only effect, or another doubt; inactive = no such curve, though single readings can be large; an effect the other way counts as inactive or inconclusive.

Chain of Calcium and integrin-binding protein 1 (Homo sapiens) (Q99828 whole entry, looked up): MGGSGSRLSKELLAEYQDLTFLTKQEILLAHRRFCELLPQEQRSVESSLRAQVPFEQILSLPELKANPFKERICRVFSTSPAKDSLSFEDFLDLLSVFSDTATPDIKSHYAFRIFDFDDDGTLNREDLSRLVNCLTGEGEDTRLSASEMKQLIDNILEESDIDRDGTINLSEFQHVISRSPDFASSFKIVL

For the compound `CC(=O)OCC(=O)[C@@]12OC(C)(C)O[C@H]1C[C@H]1[C@@H]3C[C@H](F)C4=CC(=O)C=C[C@]4(C)[C@@]3(F)[C@@H](O)C[C@@]12C`, the Potency result in test [1] and in test [2] was “inactive” in each case.

Turning to `Cc1cc2nc3c(=O)[nH]c(=O)nc-3n(CC(O)C(O)C(O)CO)c2cc1C` (stereo not given), the Potency in test [1] is 6.81 µM (active). Moreover, the Potency result in test [3] is “inactive”.

Consider `CN(C)S(=O)(=O)c1ccc2c(c1)C(=Cc1cc3c([nH]1)CCCC3)C(=O)N2`, for which the Potency result in test [1] and in test [2] was “inactive” in each case.

With `CC(C)CN(C[C@H](O)[C@H](Cc1ccccc1)NC(=O)O[C@H]1CCOC1)S(=O)(=O)c1ccc(N)cc1`, the Potency result in test [1] and in test [2] was “inactive” each time.

On to `CCN1CCN(c2ccc(Nc3cc(N(C)C(=O)Nc4c(Cl)c(OC)cc(OC)c4Cl)ncn3)cc2)CC1`, for which the Potency result in test [1] and in test [2] was “inactive” in each case.

Turning to `CCC(c1ccc(O)cc1)C(CC)c1ccc(O)cc1` (stereo not given), the Potency entry in test [1] and in test [2] was “inactive” in each case.

On to `Nc1[nH]nc2nnc(-c3c(-c4ccccc4)nn4ccccc34)cc12`, for which the Potency entry in test [1] and in test [2] was “inactive” throughout.

Consider `CNC(=O)c1c(-c2ccc(F)cc2)oc2cc(N(CCO)S(C)(=O)=O)c(C3CC3)cc12`, for which the Potency result in test [1] and in test [2] was “inactive” in each case.

`CN(C(Cc1ccc(OS(=O)(=O)c2cccc3cnccc23)cc1)C(=O)N1CCN(c2ccccc2)CC1)S(=O)(=O)c1cccc2cnccc12` (stereo not given): the Potency result in test [1] and in test [4] was “inactive” each time.

Regarding `O=C(Nc1ccc(OC(F)(F)F)cc1)c1sccc1NCc1ccnc2ccccc12`, the Potency result in test [1] and in test [2] was “inactive” in each case.

On to `NS(=O)(=O)c1cc(Cl)c(Cl)c(S(N)(=O)=O)c1`, for which the Potency entry in test [1], in test [3] and in test [4] was “inactive” in each case. Further, the max response in test [5] is 21%.

`CC[C@H](C=C[C@@H](C)[C@H]1CC[C@H]2[C@@H]3CC=C4C[C@@H](O)CC[C@]4(C)[C@@H]3CC[C@]12C)C(C)C`: the Potency result in test [1] and in test [2] was “inactive” throughout.

With `CCCCN(CCCC)CC(O)c1cc(Cl)cc2c1-c1ccc(Cl)cc1C2=Cc1ccc(Cl)cc1` (stereo not given), the Potency entry in test [1] and in test [2] was “inactive” throughout.

As for `C[C@@H]1O[C@@H](O[C@H]2CC[C@@]3(C)[C@H](CC[C@@H]4[C@H]3C[C@@H](O)[C@]3(C)[C@@H](C5=CC(=O)OC5)CC[C@]43O)C2)C[C@H](O)[C@@H]1O[C@H]1C[C@H](O)[C@H](O[C@H]2C[C@H](O)[C@@H](O)[C@@H](C)O2)[C@H](C)O1` (stereo in doubt), the Potency result in test [1] and in test [2] was “inactive” throughout.

Regarding `Fc1ccc(CNc2ncnc3ccc(F)cc23)cc1`, the Potency entry in test [1] and in test [2] was “inactive” in each case.

In the case of `CCCCCCCCCCCCCC(=O)N[C@H](CO)[C@H](O)c1ccc([N+](=O)[O-])cc1`, the Potency result in test [1] and in test [2] was “inactive” each time.

For `O=C(O)c1nc(=O)[nH]c(=O)[nH]1`, the Potency result in test [1] and in test [2] was “inactive” in each case.

With `Clc1ccc(C2(c3ccc(-c4cn[nH]c4)cc3)CCNCC2)cc1`, the Potency entry in test [1] and in test [2] was “inactive” each time.

For the compound `CC1(C)OC2CC3C4CC(F)C5=CC(=O)C=CC5(C)C4C(O)CC3(C)[C@]2(C(=O)CO)O1` (stereo not given in full), the Potency entry in test [1] and in test [2] was “inactive” in each case.

For `O=C(Nc1cccc(Cl)c1)Nc1ncc(CCNc2ncnc3ccsc23)s1`, the Potency entry in test [1] and in test [2] was “inactive” each time.

Regarding `Cn1c(=O)c(Oc2ccc(F)cc2F)cc2cnc(NC3CCOCC3)nc21`, the Potency entry in test [1] and in test [2] was “inactive” each time.

With `Cc1ccc(NC(=O)c2ccc(CN3CCN(C)CC3)cc2)cc1Nc1nc(-c2cccnc2)cs1`, the Potency entry in test [1] and in test [2] was “inactive” in each case.

In the case of `CC(NCCc1ccc(O)cc1)C(O)c1ccc(O)cc1` (stereo not given), the Potency result in test [1] and in test [2] was “inactive” throughout.

Regarding `CN1[C@H]2CC[C@H]1CC(OC(=O)c1c[nH]c3ccccc13)C2` (stereo not given in full), the Potency result in test [1] and in test [2] was “inactive” in each case.

As for `CN1C(=O)C[C@H](C(=O)N[C@@H](Cc2cnc[nH]2)C(=O)N2CCC[C@@H]2C(N)=O)NC1=O`, the Potency result in test [1] and in test [2] was “inactive” throughout.

Regarding `CC1(C)CC(=O)c2c(C(F)(F)F)nn(-c3ccc(C(N)=O)c(NC4CCC(O)CC4)c3)c2C1` (stereo not given), the Potency result in test [1] and in test [2] was “inactive” each time.

For `COc1c(C)cnc(Cn2cnc3c(Cl)nc(N)nc32)c1C`, the Potency result in test [1] and in test [2] was “inactive” throughout.

With `CC(C)N(CCCNC(=O)Nc1ccc(C(C)(C)C)cc1)C[C@H]1O[C@@H](n2cc(Br)c3c(N)ncnc32)[C@H](O)[C@H]1O`, the Potency result in test [1] and in test [2] was “inactive” each time.

For the compound `CCCCCOC(=O)Nc1nc(=O)n([C@@H]2O[C@H](C)[C@@H](O)C2O)cc1F` (stereo not given in full), the Potency result in test [1] and in test [2] was “inactive” throughout.

Take `CCCC1OC2C[C@@H]3[C@H]4CCC5=CC(=O)C=C[C@]5(C)[C@H]4C(O)C[C@]3(C)[C@]2(C(=O)CO)O1` (stereo not given in full): the Potency result in test [1] and in test [2] was “inactive” in each case.

As for `CSc1cccc(Nc2ncc3cc(-c4c(Cl)cccc4Cl)c(=O)n(C)c3n2)c1`, the Potency entry in test [1] and in test [2] was “inactive” throughout.

Consider `CCn1c(-c2nonc2N)nc2cncc(CNC3CCNCC3)c21`, for which the Potency result in test [1] and in test [2] was “inactive” each time.

Take `CCC[C@H](Nc1nc(-c2ccc(NC(=O)NCC)c(OC)c2)ncc1C)c1cccnc1`: the Potency result in test [1] and in test [2] was “inactive” throughout.

As to `CCN(CCO)CCCOc1ccc2c(Nc3cc(CC(=O)Nc4cccc(F)c4)[nH]n3)ncnc2c1`, the Potency entry in test [1] and in test [2] was “inactive” each time.

Source of the values: PubChem BioAssay (NCATS).
